Results taken from PubChem BioAssay AID1259343 (VanderVen Lab, College of Veterinary Medicine, Cornell …, 2017).
The campaign covered roughly 6,200 compounds. About 2,900 (47%) were called active. Rule as the data show it: active = inhibition above about 50%; inactive = the rest. The set was probably picked from earlier hits. This is one part of the list.

Test: Mycobacterium tuberculosis growth inhibition, primary screen (AID 1259343)
Settings: inhibition: at 10 µM, active compounds read high; outcome: 10 uM
With `O=C1CSC2=NCN(c3ccc(Cl)c(Cl)c3)CN12` the inhibition was 71.9% (active).
In the case of `COCc1cccc(C(=O)Nc2ccc(C(C)(C)C)cc2)c1`, the inhibition is reported as 60.8% (active).
With `CCCC(C)C(=O)Nc1ccc(-c2nccs2)cc1` (configuration not stated) the inhibition was 89.9% (active).
In the case of `Cc1oc(-c2ccc3ccccc3c2)nc1CN1CCN(C(=O)c2ccco2)CC1`, the inhibition is reported as 78.8% (active).
In the case of `OC(C#Cc1ccccc1)C#CC(O)(c1ccccc1)c1ccccc1` (configuration not stated), the inhibition is reported as -2.57% (inactive).
For `Cc1cc(C2=NNC(=NC3CC3)SC2)c(C)n1-c1ccccc1F`, the inhibition was 95.9% (active).
With `Cc1ccc(C)c(OCc2n[nH]c(=S)o2)c1` the inhibition was 21.7% (inactive).
In the case of `O=S(=O)(Nc1cc(F)ccc1F)c1cccc(Br)c1`, the inhibition is reported as 103% (active).
For `CCc1cccc(NC(=O)Cn2nc3ccc(SC(C)C)nn3c2=O)c1`, the inhibition was 77.8% (active).
For `COc1cccc2c1C(=O)c1c(O)c3c(c(O)c1C2=O)C[C@@](O)(C(C)=O)C[C@@H]3O[C@H]1C[C@H](N)[C@H](O)[C@H](C)O1`, the inhibition was 38.2% (inactive).
For `Cc1ncsc1CCOC(=O)CC12CC3CC(CC(C3)C1)C2`, the inhibition was 103% (active).
In the case of `CCc1cc(=O)[nH]c(-n2nc(C)cc2NC(=O)c2cc(OC)c(OC)c(OC)c2)n1`, the inhibition is reported as -22.3% (inactive).
For `N#Cc1cccc(CN2CCN3C(C(=O)NCCCc4ccccc4)=COC3=NC2=O)c1`, the inhibition was 89.4% (active).
With `CCOc1ccc(N2CC(C#N)=C3c4cc(OC)c(OC)cc4CCN3C2)cc1` the inhibition was 94.9% (active).
For `Cc1cc(NC(=O)CN2CCOC(C)C2)ccc1Br` (configuration not stated), the inhibition was 16.5% (inactive).
In the case of `O=c1ccc(-c2ccc(Cl)cc2)nn1Cc1ccccc1F`, the inhibition is reported as 70.5% (active).
With `Cc1nc2sc(C)c(C)n2c(=O)c1NC(=O)c1ccc(-c2ccccc2)cc1` the inhibition was 34.6% (inactive).
With `O=c1c2ccccc2ncn1CCCCSc1ccccc1` the inhibition was 89.1% (active).
With `S=c1oc(-c2sc3ccccc3c2Cl)nn1CN1CCOCC1` the inhibition was 1.82% (inactive).
With `C=CCSc1nnc(COc2ccccc2)o1` the inhibition was 95.2% (active).
In the case of `CCN(CC(=O)Nc1ccc(C#N)cc1)C1CCCCC1`, the inhibition is reported as -29.6% (inactive).
In the case of `C(=C\c1ccccc1)/CSc1n[nH]c(-c2cccnc2)n1`, the inhibition is reported as 96.6% (active).
With `O=[N+]([O-])c1ccc2[nH]c(=S)sc2c1` the inhibition was -16.1% (inactive).
For `COc1ccc(-c2cc(N)ccc2OC(F)F)cc1`, the inhibition was 34.9% (inactive).
With `CCSc1nnc(SCc2cccc(OC)n2)s1` the inhibition was 90.4% (active).
With `COc1ccc(C(=O)C=Cc2cccc(O)c2)cc1F` the inhibition was 87.2% (active).
For `COC(=O)CCn1c(=O)c2c(nc3n(CCc4ccccc4)c(C)cn23)n(C)c1=O`, the inhibition was 2.78% (inactive).
In the case of `CCOC(=O)C1(Cc2cccc(C(F)(F)F)c2)CCN(Cc2ccc(C#CCCO)cc2)CC1`, the inhibition is reported as 51.2% (active).
With `O=C(O)c1cn(Cc2cccc(F)c2)nc1OCc1cccc(F)c1` the inhibition was 29.7% (inactive).
In the case of `CC(Nc1cccc(OC(F)(F)F)c1)C(=O)Nc1cccnc1Cl` (configuration not stated), the inhibition is reported as -51.8% (inactive).
With `Clc1ccc(C2CN(Cc3cc(-c4ccccn4)no3)CCO2)cc1Cl` (configuration not stated) the inhibition was 21% (inactive).
For `COC(=O)C(C)Sc1ncnc2c1nnn2-c1ccc(F)cc1` (configuration not stated), the inhibition was 76.7% (active).
In the case of `Cc1cc(NC(=O)c2ccc(F)c(F)c2)n(-c2nc3c(c(=O)[nH]2)CCC3)n1`, the inhibition is reported as -20.9% (inactive).
With `OCC1(Cc2cccc(C(F)(F)F)c2)CCN(c2ccc3ccccc3n2)CC1` the inhibition was 22.1% (inactive).
With `C(=NNc1nc2ccccc2[nH]1)c1c(-c2ccccc2)[nH]c2ccccc12` the inhibition was 28.8% (inactive).
With `Cc1cccc(-c2nc(C)c(Cc3ccccc3)c(N3CCNCC3)n2)c1` the inhibition was 101% (active).
For `COc1ccc(C=C2CC3C4CC=C5CC(O)CCC5(C)C4CCC3(C)C2O)cc1` (configuration not stated), the inhibition was -0.03% (inactive).
With `CCCn1c(C2CCCCC2)nc2c(c(=O)c3ccccc3n2C)c1=O` the inhibition was 12.9% (inactive).
For `O=C(Oc1ccc2oc(=O)sc2c1)C1CCCCC1`, the inhibition was 75.1% (active).
With `C=C(C)COc1ccc2c(=O)c(-c3ccccc3)c(C)oc2c1` the inhibition was 51.9% (active).
For `NC(=NC1C2CC3CC(C2)CC1C3)Nc1ccc(I)cc1` (configuration not stated), the inhibition was 42.8% (inactive).
In the case of `CCOc1cc(C)ccc1NC(=O)CN1Cc2ccccc2C1`, the inhibition is reported as 14.2% (inactive).
With `Cc1cccc(N2CCC(=NC(N)=S)N2)c1` the inhibition was 33.7% (inactive).
For `O=C(O)Cc1ccc([N+](=O)[O-])cc1Sc1ccc(Cl)cc1`, the inhibition was 54.2% (active).
With `NC(CCCc1ccccc1)c1ccccc1` (configuration not stated) the inhibition was 15.7% (inactive).
For `O=C(Nc1ccc(Cl)c(Cl)c1)Nc1ccc(I)cc1F`, the inhibition was -10.8% (inactive).
For `Cc1ccc(NC(=O)CC(=O)N2CCC(C(O)CC(C)C)CC2)cc1Cl` (configuration not stated), the inhibition was 88.3% (active).
For `CC(=NNc1nc2ccccc2s1)c1cc2ccccc2o1`, the inhibition was 3.87% (inactive).
For `Cc1ccc(CNc2nc3c(s2)CCCC3)cc1`, the inhibition was 74% (active).
For `CCc1ccc(-c2noc(CSc3nnc(N)s3)n2)cc1`, the inhibition was 12.6% (inactive).
With `O=C(CCc1nnc(Cc2ccc(-c3ccccc3)cc2)o1)NCCc1ccccn1` the inhibition was 50.7% (active).
For `O=C(O)C1C2C=CC(O2)C1C(=O)NCc1ccccc1Cl` (configuration not stated), the inhibition was 23.3% (inactive).
With `COc1cc(CNCCO)cc(Cl)c1OCc1ccc(Cl)cc1Cl` the inhibition was 83% (active).
With `N#Cc1ccc(NS(=O)(=O)c2ccc(F)c(Cl)c2)nc1` the inhibition was 27% (inactive).
With `Cc1ccc(-c2cc(C(F)(F)C(F)F)[nH]n2)cc1` the inhibition was 86.5% (active).
With `O=C(O)c1cccnc1Nc1ccc(Cl)c(Cl)c1` the inhibition was 63.9% (active).
With `CN(CCCC(=O)Nc1ccc2[nH]c(=S)oc2c1)C(=O)OC(C)(C)C` the inhibition was 73.7% (active).
For `O=C(CCl)Nc1nc(-c2ccccc2Cl)cs1`, the inhibition was 97.7% (active).
In the case of `COc1ccccc1-c1cc(C(=O)O)nc2cc(-c3ccc(Cl)cc3)nn12`, the inhibition is reported as 43.3% (inactive).
With `O=C(Cc1cc(-c2ccc(F)cc2)on1)NCCC1=CCCCC1` the inhibition was 36.7% (inactive).
With `CC(Cc1ccco1)NC(=O)c1cc2c(s1)CCC2` (configuration not stated) the inhibition was 93.1% (active).
For `O=C(NCCC(=O)N1CCCC1)c1ccc(-c2ccc(Cl)cc2)o1`, the inhibition was 86.7% (active).
For `Oc1ccc(N=Nc2nn[nH]n2)c(O)c1`, the inhibition was 61.7% (active).
For `CC1CC1C(=O)Nc1ccc(-n2nccc2C(F)(F)F)cc1` (configuration not stated), the inhibition was 40% (inactive).
For `O=C1CC(c2ccc3c(c2)OCCO3)Oc2ccc(Br)cc21` (configuration not stated), the inhibition was “inactive”.
For `O=C(c1ccccc1)n1sc(=O)c2ccccc21`, the inhibition was 61.1% (active).
For `CCCCCCSc1nnc2[nH]c(=O)cc(N)n12`, the inhibition was “inactive”.
For `Clc1cccc(-c2csc(NC3CC3)n2)c1`, the inhibition was 44.2% (inactive).
In the case of `Cc1ccc(C(=O)N2CCCC(C(=O)c3cccc4ccccc34)C2)s1` (configuration not stated), the inhibition is reported as 11.3% (inactive).
In the case of `O=C(CCl)N1CCN(Cc2cccc3ccccc23)CC1`, the inhibition is reported as 71.9% (active).
In the case of `COc1cc(-c2c(NC(=O)CC(C)C)oc3c(C)cccc3c2=O)cc(OC)c1OC`, the inhibition is reported as -22.3% (inactive).
In the case of `O=C(CCl)N1CCSC1c1ccccc1F` (configuration not stated), the inhibition is reported as 99.6% (active).
For `O=S(=O)(Oc1ccc2ccccc2c1Cl)N1CCCCC1`, the inhibition was 0.9% (inactive).
With `FC(F)(F)c1ccc(NCc2csc(-c3ccco3)n2)cc1` the inhibition was 89.6% (active).
With `O=c1oc(-c2ccco2)nc2ccc(Br)cc12` the inhibition was 41.6% (inactive).
In the case of `O=C(Cc1cc(-c2cc3ccccc3o2)on1)NCCC1=CCCCC1`, the inhibition is reported as 32.4% (inactive).
For `O=C(CSc1nnnn1-c1ccccc1)NNC(=O)c1ccc(O)cc1O`, the inhibition was 11.6% (inactive).
For `Cc1ccccc1Cc1nnc(CN(CC(C)O)c2ccccc2)o1` (configuration not stated), the inhibition was 80.1% (active).
With `CCCCn1nc(C)c(C(=O)Nc2cc(C)ccc2F)c1Cl` the inhibition was 60.1% (active).
For `Brc1ccc(-c2ccc(CN3CCNCC3)s2)cc1`, the inhibition was 73.8% (active).
For `Cc1ccn(CC(=O)N2CCC(C(=O)Nc3ccc(Oc4ccccc4F)cc3)CC2)n1`, the inhibition was 19.3% (inactive).
For `O=C(CCC1CCN(C(=O)CCc2ccccc2)CC1)Nc1ccc2c(c1)OCCO2`, the inhibition was 0.33% (inactive).
With `O=C1OC(c2ccccc2)OC(=O)C1=Cc1ccc(OCc2ccc3c(c2)OCO3)cc1` (configuration not stated) the inhibition was 84.2% (active).
With `Cc1cc(O)c(CN2CCOCC2)c2c1C(=O)/C(=C/c1cc3cc(Br)ccc3o1)O2` the inhibition was 45.4% (inactive).
In the case of `Cc1cc(=O)[nH]c(-n2nc(C)cc2NC(=O)C(c2ccccc2)c2ccccc2)n1`, the inhibition is reported as 101% (active).
For `CC(NC(=O)c1cccs1)C12CC3CC(CC(C3)C1)C2` (configuration not stated), the inhibition was 67.3% (active).
For `COc1ccc(NC(=O)c2sc(=O)n(Cc3ccc(OC(F)(F)F)cc3)c2C)cc1`, the inhibition was 55.9% (active).
With `O=C(CSc1nnc(C23CC4CC(CC(C4)C2)C3)o1)N1CCCC1` the inhibition was 45.1% (inactive).
For `CC1CCC(NC(=O)CSc2nnc(C(C)C)o2)CC1` (configuration not stated), the inhibition was 32.9% (inactive).
For `CN(CC1CCCO1)S(=O)(=O)c1ccc(C(=O)Nc2ccc3sccc3c2)cc1` (configuration not stated), the inhibition was 92% (active).
With `O=C(N/N=C1/CCSc2c(F)cccc21)c1ccccc1` the inhibition was 38% (inactive).
With `COc1ccc(Oc2ccc(C(=O)N[C@H]3CCCC[C@@H]3O)cc2)cc1` the inhibition was 80.8% (active).
In the case of `COc1ccc(-c2coc3cc(O)cc(O)c3c2=O)cc1`, the inhibition is reported as 88.5% (active).
With `C1=C(CCNc2ncnc3sc4c(c23)CCC4)CCCC1` the inhibition was 97% (active).
For `COc1ccc(NC(=O)CSc2nc(CC(=O)NCCC3=CCCCC3)cs2)cc1`, the inhibition was 86.3% (active).
With `O=C(Nc1cccc(-c2noc(C3CC3)n2)c1)C1CCOCC1` the inhibition was 11.2% (inactive).
With `CC1CCC(NC(=O)c2sccc2-n2cccc2)CC1` (configuration not stated) the inhibition was 87.7% (active).
